From PubChem BioAssay (NCATS) come the findings set out here.

The nature of test [1]: Cellular Toxicity (caspase-3) Hek293 (AID 664).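 Note: cells exposed to compound for 16 h at 37 °C before readout.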 The note with it: HEK293 caspase-3 activation, DMSO = 0%, 100 µM tamoxifen = 100%; at 92.2 µM (top of the series). The procedure, abridged:
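qHTS, HEK293 (human embryonic kidney), 16 h cpd exposure in complete medium. Caspase-3/7 activation = luminescence increase; normalized to DMSO/100 uM tamoxifen; Hill-fit AC50.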

A short description of test [2]: Cell Viability - LYMP2-006 (AID 978). Note: % is set by controls: 0 for no effect and ±100 for the full control effect; nearly all actives have a fitted effect of over 60% in size. The procedure, abridged:
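Potency values are Hill-fit AC50s for decreases in intracellular ATP (CellTiter-Glo luminescence). LYMP2-006 lymphoblastoid cells, 2500 per well, were exposed to compound in complete culture medium for 24 hr at 37 C.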

Test [3] is described as follows: Cell Viability - LYMP2-020 (AID 986).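 Note: plate controls were DMSO only for no effect and tetraoctylammonium bromide at 92 µM for full effect; nearly all actives have a fitted effect of over 55% in size.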 The method, boiled down: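 Seed 2500 cells per well and incubate 5 hr at 37 C. Add compounds at a concentration series and incubate 24 hr at 37 C. Add CellTiter-Glo, wait 30 min at RT, read luminescence, and fit a Hill curve for AC50.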
For test [4], the target named is Estrogen receptor (Homo sapiens) (UniProt P03372). The experiment in a line: qHTS assay for small molecule antagonists of estrogen receptor alpha signaling (AID 588513; active = well fitted curve in the direction sought with a large enough effect in the signal ratio, with a control signal flat, not every such curve was filed as active; the % refers to the signal ratio; note: % is set by controls: 0 for no effect and ±100 for the full control effect). The method, boiled down: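 Antagonist mode: inhibition of 0.5 nM 17-beta-estradiol-driven beta-lactamase reporter in HEK 293 ER-alpha-UAS-bla cells, 18 h at 37C, CCF4 readout after 2 h at RT. Normalised to estradiol and DMSO; titration fitted to Hill.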
Chain of Estrogen receptor (Homo sapiens) (P03372 whole entry, looked up): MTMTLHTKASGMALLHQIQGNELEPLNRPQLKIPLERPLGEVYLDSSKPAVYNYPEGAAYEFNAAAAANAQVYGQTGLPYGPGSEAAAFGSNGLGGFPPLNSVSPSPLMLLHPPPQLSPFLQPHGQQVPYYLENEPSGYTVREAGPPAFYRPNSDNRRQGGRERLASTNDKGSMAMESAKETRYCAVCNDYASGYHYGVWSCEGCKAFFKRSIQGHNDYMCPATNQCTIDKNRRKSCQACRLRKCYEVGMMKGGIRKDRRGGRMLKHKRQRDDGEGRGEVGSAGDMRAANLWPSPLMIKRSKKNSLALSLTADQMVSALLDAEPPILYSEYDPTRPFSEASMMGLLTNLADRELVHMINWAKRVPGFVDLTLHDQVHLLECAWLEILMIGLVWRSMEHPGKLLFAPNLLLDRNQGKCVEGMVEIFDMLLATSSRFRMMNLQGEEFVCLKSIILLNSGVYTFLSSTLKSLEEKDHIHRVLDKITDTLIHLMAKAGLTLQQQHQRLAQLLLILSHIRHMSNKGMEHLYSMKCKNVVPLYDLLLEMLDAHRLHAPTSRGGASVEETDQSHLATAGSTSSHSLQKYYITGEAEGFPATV
In general terms: Quantitative high-throughput screening tests each substance at several concentrations.

Test [5] has the same target. Description: qHTS assay for small molecule agonists of estrogen receptor alpha signaling (AID 588514; calls by dose curve;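 note: 0% = vehicle only and 100% = reference agonist; nearly all actives have a fitted effect of over 70% in size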). The procedure, abridged: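 Efficacy is expressed against 20 nM 17-beta-estradiol (100%) and DMSO basal (0%); EC50 from Hill equation. Assay: beta-lactamase reporter in ER-alpha-UAS-bla HEK 293 cells, 18 h compound incubation, CCF4 detection.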
The target in test [6] is Glucocorticoid receptor (Homo sapiens) (UniProt P04150). Description: qHTS assay for small molecule antagonists of glucocorticoid receptor signaling (AID 588533; active = well fitted inhibition curve with a large enough effect in the signal ratio, with a control signal flat, not every such curve was filed as active; the % refers to the signal ratio;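 note: cells stimulated with 2 nM dexamethasone as agonist; % is set by controls: 0 for no effect and ±100 for the full control effect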). The method, boiled down:
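Antagonist-mode qHTS: compound titrations added to GRE-bla HeLa cells, then dexamethasone 2 nM final; 18 h, 37 C. CCF4 FRET fluorescence normalized to dexamethasone and DMSO; IC50 from Hill fit.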

Test [7] in a line: qHTS assay for small molecule antagonists of peroxisome proliferator-activated receptor delta signaling (AID 588535; active = well fitted inhibition curve with a large enough effect in the signal ratio, with a control signal flat, not every such curve was filed as active; the % refers to the signal ratio;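 for max response: cells co-treated with a PPAR-delta agonist as stimulator during compound exposure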). The note with it: HEK293T PPARd-UAS-bla, beta-lactamase FRET ratio, 18 h; 460 nm channel. The procedure, abridged: (§1)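 Titrations were run on PPAR-delta-UAS-bla HEK293T cells in charcoal/dextran-stripped serum, incubated 18 h at 37 C. CCF4 fluorescence (460/530 nm) after 2 h RT; Hill equation yields IC50 and maximal response.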

Test [8] has as its target Peroxisome proliferator-activated receptor delta (Homo sapiens) (UniProt Q03181). The test is described as above. The method, boiled down:
as §1

The target in test [9] is Peroxisome proliferator-activated receptor gamma (Homo sapiens) (UniProt P37231). Description: qHTS assay for small molecule agonists of peroxisome proliferator-activated receptor gamma signaling (AID 588536; active = well fitted curve in the direction sought with a large enough effect in the signal ratio, with a control signal flat, not every such curve was filed as active; the % refers to the signal ratio;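 note: 0% = DMSO basal wells and 100% = rosiglitazone at 2 µM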). The method, boiled down:
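Cells were plated and held 6–6.5 h at 37 C, then compounds were added as a titration series. After a further 16 h, CCF4 dye was loaded for 2 h at room temperature and emission at 460/530 nm recorded.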

Test [10] can be described thus: qHTS assay to identify small molecules that stimulate interleukin-8 (IL-8) secretion (AID 651758; active = well fitted activation curve with a large enough effect in the signal ratio; the % refers to the signal ratio; note: potency is the fitted concentration of half-maximal effect; for activation: 0% is about no effect). The method, boiled down: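 Secreted IL-8 measured homogeneously by TR-FRET (two labelled anti-IL-8 antibodies, 1-3 h at room temperature) after a 16 h, 37 C compound treatment of THP-1 cells at 2000 cells/well.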
Test [11] in a line: qHTS assay for cell viability of HEK293 cells (AID 743288). Note: % is set by controls: 0 for no effect and ±100 for the full control effect; nearly all actives have a fitted effect of over 50% in size. The note with it: ATP luminescence (CellTiter-Glo), 18 h; max response: stronger effect = lower value. The method, boiled down:
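Readout is luciferase-coupled ATP content (CellTiter-Glo luminescence, 30 min room temperature) as a measure of metabolically competent cells. Parental HEK293 cells were plated 5 h or more before compound addition, then treated 18 h at 37 C.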

Test [12] concerns the target Mitogen-activated protein kinase 10 (Mus musculus) (UniProt Q61831). The experiment in a line: JNK3 AlphaScreen Assay (AID 530; active = well fitted curve in either direction with a large enough effect, not every such curve was filed as active;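 note: kinase came from lysate of stimulated human HepG2 cells; signal reports phosphorylation of biotinylated GST-cJun 1-79 at Ser73 with 10 µM ATP; % is set by controls: 0 for no effect and ±100 for the full control effect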). The procedure, abridged: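 qHTS titrations with 15 min compound pre-incubation before adding ATP (10 uM final). Read-out: AlphaScreen of Ser73-phosphorylated biotin-GST-cJun using HepG2 lysate JNK3 activated by IL-1β and TNFα.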
On the technique in general: In Alpha technology, singlet oxygen from a donor bead excites a nearby acceptor bead.

The nature of test [13]: MultiTox-Fluor Cytotoxicity Assay - LYMP1-002 - Live Cells (AID 955).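 Note: cells exposed to compound for 16 hours; % is set by controls: 0 for no effect and ±100 for the full control effect.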 The method, boiled down: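 Cells were seeded at 2500 per well and incubated 5 hr. Compounds were then added for 16 hr at 37 C, followed by MultiTox-Fluor reagent for 60 min at room temperature and fluorescence reading of viable-cell protease signal.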
Test [14] in a line: Cell Viability - LYMP2-013 (AID 970).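 Note: 0% = DMSO only and full inhibition = tetraoctylammonium bromide control; nearly all actives have a fitted effect of over 55% in size.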 The procedure, abridged:
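Cytotoxicity is scored as a concentration-dependent drop in intracellular ATP in human lymphoblastoid cells after 24 hr compound exposure at 37 C. ATP is quantified by luciferase luminescence, and AC50 values come from Hill-equation modeling.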

Test [15] can be described thus: Cell Viability - LYMP2-007 (AID 979).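 Note: cells exposed to compound for 24 h before reading; 0% = DMSO only and the negative end = 92 µM tetraoctylammonium bromide; nearly all actives have a fitted effect of over 60% in size.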 The method, boiled down: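 Cells are seeded at 2500 per well and rested 5 hr. Compounds are then added over a concentration series for 24 hr at 37 C. CellTiter-Glo is added for 30 min at room temperature before luminescence reading.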
Test [16] can be described thus: Cell Viability - LYMP1-002 - Assay at 16 hr (AID 948).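 Note: 0% = DMSO alone and full effect = 92 µM tetraoctylammonium bromide.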 The procedure, abridged: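 ATP luminescence (CellTiter-Glo) was measured after 16 hr compound exposure at 37 C of 2500 lymphoblastoid LYMP1-002 cells per well. Concentration-response curves were fitted with the Hill equation to give AC50.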
Test [17] is described as follows: Cell Viability - LYMP2-005 (AID 967).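 Note: plate controls were DMSO only for no effect and 92 µM tetraoctylammonium bromide control for full effect.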 The method, boiled down:
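LYMP2-005 human lymphoblastoid cells (2500/well) were treated with compounds for 24 h at 37 C. Intracellular ATP was then measured by CellTiter-Glo luminescence after 30 min at room temperature. AC50 values came from Hill-equation fits of qHTS concentration-response data.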

The nature of test [18]: Cell Viability - LYMP2-012 (AID 982).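 Note: cellular ATP by luciferase luminescence where a drop means cytotoxicity; cells exposed to compound for one day before reading; 0% = DMSO only and full loss = 92 µM tetraoctylammonium bromide; nearly all actives have a fitted effect of over 55% in size.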
For test [19], the target named is Peroxisome proliferator-activated receptor gamma (Homo sapiens) (UniProt P37231). The experiment in a line: qHTS assay for small molecule antagonists of peroxisome proliferator-activated receptor gamma signaling (AID 588537; active = well fitted inhibition curve with a large enough effect in the signal ratio, with a control signal flat, not every such curve was filed as active; the % refers to the signal ratio;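 note: reporter cells co-stimulated with 50 nM rosiglitazone agonist during compound treatment; % of control where 0% means no effect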). The procedure, abridged:
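Antagonist-mode β-lactamase reporter screen run as a titration series. HEK293 PPARγ-UAS-bla cells are stimulated with rosiglitazone (50 nM final) for 16 h, then CCF4 is read at 460/530 nm. Data are scaled between DMSO and rosiglitazone and fitted to the Hill equation.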

A short description of test [20]: Cell Viability - LYMP1-002 - Assay at 40 hr (AID 994).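 Note: 0% = DMSO only and full inhibition = 92 µM tetraoctylammonium bromide; nearly all actives have a fitted effect of over 60% in size.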 The procedure, abridged:
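Cells are plated at 2500 per well and rested 5 hr at 37 C. Compounds are added and incubated 40 hr at 37 C. CellTiter-Glo reagent is added for 30 min at room temperature before luminescence is read.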

Several values for one entry are separate records, joined by “and”; a condition that tells them apart may be missing. Identical values can stand only once. Records with an inconclusive call do not appear. Activity calls are given as the source filed them. Unless noted, calls come from the whole dose curve; as a rule, active = well fitted curve in the direction sought with a large enough effect; inconclusive = small, poorly fitted or top-dose-only effect, or another doubt; inactive = no such curve, though single readings can be large; an effect the other way counts as inactive or inconclusive.

Chain of Peroxisome proliferator-activated receptor delta (Homo sapiens) (Q03181 whole entry, looked up): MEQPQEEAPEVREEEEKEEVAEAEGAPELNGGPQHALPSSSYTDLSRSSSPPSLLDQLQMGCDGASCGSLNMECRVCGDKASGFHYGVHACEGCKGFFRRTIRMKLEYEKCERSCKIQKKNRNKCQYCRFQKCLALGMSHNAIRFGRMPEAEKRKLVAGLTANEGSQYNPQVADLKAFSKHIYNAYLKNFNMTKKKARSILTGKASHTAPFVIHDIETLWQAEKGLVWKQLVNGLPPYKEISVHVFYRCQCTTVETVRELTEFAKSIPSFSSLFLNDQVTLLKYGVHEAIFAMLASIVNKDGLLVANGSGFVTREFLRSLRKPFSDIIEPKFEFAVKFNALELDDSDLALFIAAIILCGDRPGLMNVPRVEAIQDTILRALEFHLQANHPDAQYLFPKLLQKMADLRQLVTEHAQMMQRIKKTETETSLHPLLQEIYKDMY
Chain of Glucocorticoid receptor (Homo sapiens) (P04150 whole entry, looked up): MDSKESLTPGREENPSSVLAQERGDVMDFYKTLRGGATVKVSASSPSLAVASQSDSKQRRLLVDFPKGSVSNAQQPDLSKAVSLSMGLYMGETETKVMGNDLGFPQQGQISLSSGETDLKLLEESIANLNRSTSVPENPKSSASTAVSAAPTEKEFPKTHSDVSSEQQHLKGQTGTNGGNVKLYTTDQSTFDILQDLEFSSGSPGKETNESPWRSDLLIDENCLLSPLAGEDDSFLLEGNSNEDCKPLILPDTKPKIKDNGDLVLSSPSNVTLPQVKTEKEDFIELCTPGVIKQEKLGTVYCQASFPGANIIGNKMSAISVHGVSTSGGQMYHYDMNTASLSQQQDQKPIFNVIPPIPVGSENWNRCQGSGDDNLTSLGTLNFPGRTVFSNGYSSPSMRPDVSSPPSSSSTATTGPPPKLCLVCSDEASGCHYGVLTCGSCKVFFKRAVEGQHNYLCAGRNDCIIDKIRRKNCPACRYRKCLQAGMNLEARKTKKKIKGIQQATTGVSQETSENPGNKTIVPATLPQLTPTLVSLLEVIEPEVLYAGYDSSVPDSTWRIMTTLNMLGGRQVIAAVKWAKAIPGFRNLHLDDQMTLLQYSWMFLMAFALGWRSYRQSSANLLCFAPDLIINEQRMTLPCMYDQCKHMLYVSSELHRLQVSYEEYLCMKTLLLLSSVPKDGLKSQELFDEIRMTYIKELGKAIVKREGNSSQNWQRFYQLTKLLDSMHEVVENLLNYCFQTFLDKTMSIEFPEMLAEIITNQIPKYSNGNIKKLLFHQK
Chain of Peroxisome proliferator-activated receptor gamma (Homo sapiens) (P37231 whole entry, looked up): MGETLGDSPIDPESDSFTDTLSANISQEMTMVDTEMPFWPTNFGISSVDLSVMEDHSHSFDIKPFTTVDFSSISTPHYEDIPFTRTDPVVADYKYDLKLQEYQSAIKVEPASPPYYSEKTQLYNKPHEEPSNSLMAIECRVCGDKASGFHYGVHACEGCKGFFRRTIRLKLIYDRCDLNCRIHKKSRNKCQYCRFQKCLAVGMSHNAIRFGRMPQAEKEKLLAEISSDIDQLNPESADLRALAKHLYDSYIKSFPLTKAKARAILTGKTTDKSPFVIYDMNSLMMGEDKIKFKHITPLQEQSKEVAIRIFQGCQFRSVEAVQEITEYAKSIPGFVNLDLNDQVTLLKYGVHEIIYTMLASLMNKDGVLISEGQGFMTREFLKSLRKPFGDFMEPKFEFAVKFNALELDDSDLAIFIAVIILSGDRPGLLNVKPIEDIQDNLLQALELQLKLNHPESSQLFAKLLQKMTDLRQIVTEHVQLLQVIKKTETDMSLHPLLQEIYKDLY

As to `Cc1c(N)cccc1Cl`, the caspase-3 activation in [1] was 0.378% (inactive). For the same compound, the Potency result in test [2], in [3], in [5], in test [6] and in test [10] was “inactive” in each case. Also, the result in [4], in [8] and in test [9] was inactive. The max response in test [7] is -10%; in test [11], 0.674% (inactive).

As for `Cc1cccnc1`, the Potency result in [12], in test [14], in [2], in test [15] and in [3] was “inactive” throughout. Further, the caspase-3 activation in test [1] is -1.09% (inactive). Further, the call in [13] and in [9] was inactive. Further, the max response in [11] is -8.35% (inactive).

Regarding `CCNC(=S)NCC`, the Potency result in test [12], in test [16], in [17], in test [2], in [18] and in test [5] was “inactive” in each case. Besides, the Potency result in [19] is “inactive”. The caspase-3 activation in [1] is -2.38% (inactive). Further, the result in test [13], in test [4], in [8] and in test [9] was inactive. Also, the max response in test [7] is 61.6%; in test [11], -6.53% (inactive).

With `c1ccc(COCc2ccccc2)cc1`, in test [1], the caspase-3 activation is 2.76% (inactive). In addition, the Potency result in test [16], in test [17], in test [14], in test [2], in test [15] and in test [20] was “inactive” throughout. The Potency result in [5], in test [6], in test [19] and in [10] was “inactive” each time. Besides, the compound was classed as inactive in test [13], in test [4] and in test [9].

As to `CCCCC(CC)COCCCN` (centres undefined), the Potency entry in [12], in [16], in test [14], in test [2], in [18] and in test [5] was “inactive” in each case. Moreover, the caspase-3 activation in test [1] was -1.34% (inactive). Also, the outcome in test [4] and in test [8] was inactive. Besides, the results for the max response in [7] and in test [11] were 8.44% and 10.2% (inactive), respectively.

As to `CCOC(=O)C1OC1c1ccccc1` (centres undefined), the Potency entry in test [12], in test [14], in test [18], in test [6] and in test [19] was “inactive” throughout. Moreover, the caspase-3 activation in [1] was 0.955% (inactive). The figures for the max response in test [7] and in test [11] were -6.92% and -1.14% (inactive), respectively. Moreover, the compound was classed as inactive in [8]. In addition, the Potency in test [10] was 59.6 µM (active).

As to `c1ccc2ncccc2c1`, in test [1], the caspase-3 activation was -0.104% (inactive). For the same compound, the Potency result in test [16], in [14], in test [15], in test [18], in [5] and in test [6] was “inactive” throughout. The Potency result in test [10] was “inactive”. For the same compound, the compound was classed as inactive in [13], in [4] and in [8]. For the same compound, the max response is 41.8% in test [7] and -7.69% (inactive) in [11].

For the compound `CC(=O)OCc1ccc2c(c1)OCO2`, the Potency entry in test [12], in [16], in test [14], in test [2], in test [15] and in [3] was “inactive” each time. For the same compound, the Potency result in test [20], in test [6] and in [10] was “inactive” in each case. In addition, in [1], the caspase-3 activation was -3.09% (inactive). For the same compound, the compound was classed as inactive in test [13]. For the same compound, the max response in [11] was -6.03% (inactive).

For the compound `OCC(CO)(CBr)CBr`, the Potency entry in test [12], in test [16], in test [14], in [2], in [20] and in [6] was “inactive” throughout. For the same compound, the Potency result in test [19] and in test [10] was “inactive” each time. In test [1], the caspase-3 activation was -0.451% (inactive). Further, the max response in [7] was 0.13% and -4.24%; in [11], -6.95% (inactive) and -8.44% (inactive). Moreover, the outcome in test [8] was inactive.

As to `C1CCCNCC1`, the Potency entry in test [17], in test [14], in test [2], in [15], in [18] and in [3] was “inactive” throughout. The Potency entry in test [5] and in test [6] was “inactive” each time. The compound was called inactive in test [4], in test [8] and in test [9]. Further, the max response is -36.7% in [7] and -3.87% (inactive) in test [11].
